Results filed as inconclusive are left out. The source made the active and inactive calls. Calls follow the shape of the dose curve; as a rule, active = well fitted inhibition curve with a large enough effect; inconclusive = small, poorly fitted or top-dose-only effect; inactive = flat fitted curve, though single readings scatter.
Key:
Assay in all cases: qHTS profiling for inhibitors of Plasmodium falciparum proliferation (AID 504749); also: nearly all actives have a fitted effect of over 60% in size
Settings in all cases: P. falciparum in erythrocytes, SYBR Green DNA, 72 h; series mostly up to 28.7 µM
[1] = system: CP201
Outline: (§1)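 Infected RBCs, 0.3% parasitemia/2.5% Hct final; cpd 72 h, 37 C, 5% CO2; lysis buffer with saponin/triton/SYBR Green I, o/n RT dark; FI 485/535; norm. to artemisinin (0.29 uM) and DMSO.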

[2] = system: CP203
Outline: as §1

[3] = system: CP211
Outline: as §1

[4] = system: CP215
Outline: as §1

[5] = system: CP217
Outline: as §1

[6] = system: CP237
Outline: as §1

[7] = system: CP238
Outline: as §1

[8] = system: CP247
Outline: as §1

[9] = system: CP250
Outline: as §1

[10] = system: CP252
Outline: as §1

Measured: Potency
Potency is read from the fitted curve at half-maximal effect.

C=C1C(CCl)(CCl)C2(Cl)C(Cl)C(Cl)C1(Cl)C2(Cl)Cl (centres undefined)
active: [1] 13.5 µM | [2] 3.79 µM | [3] 12 µM | [4] 3.79 µM | [5] 3.16 µM | [6] 3.16 µM | [7] 3.16 µM | [8] 3.16 µM | [9] 1.12 µM | [10] 3.16 µM

CCCCC/C=C\C/C=C\C/C=C\CCCCC(=O)O
inactive: [1] | [2] | [3] | [4] | [5] | [6] | [7] | [8] | [9] | [10]

CO/N=C(\C(=O)N[C@@H]1C(=O)N2C(C(=O)[O-])=C(C[n+]3cccc4c3CCC4)CS[C@H]12)c1csc(N)n1
inactive: [1] | [2] | [3] | [4] | [5] | [6] | [7] | [8] | [9] | [10]

O=S(=O)(O)CCCS(=O)(=O)O
inactive: [1] | [2] | [3] | [4] | [5] | [6] | [7] | [8] | [9] | [10]

CCC(C(=O)NC(N)=O)c1ccccc1 (centres undefined)
inactive: [1] | [2] | [3] | [4] | [5] | [6] | [7] | [8] | [9] | [10]

Oc1cc(O)cc(O)c1
inactive: [1] | [2] | [3] | [4] | [5] | [6] | [7] | [8] | [9] | [10]

CCN(CC)C(=O)c1cccnc1
inactive: [1] | [2] | [3] | [4] | [5] | [6] | [7] | [8] | [9] | [10]

CCCCCCCCCC(=O)NO
inactive: [1] | [2] | [3] | [4] | [5] | [6] | [7] | [8] | [9] | [10]

C[Se]CC[C@H](N)C(=O)O
inactive: [1] | [2] | [3] | [4] | [5] | [6] | [7] | [8] | [9] | [10]

CCOC(C)OCC
inactive: [1] | [2] | [3] | [4] | [5] | [6] | [7] | [8] | [9] | [10]

CS(=O)(=O)OCC(O)C(O)COS(C)(=O)=O (centres undefined)
inactive: [1] | [2] | [3] | [4] | [5] | [6] | [7] | [8] | [9] | [10]

CC(C)=CCC/C(C)=C/CC/C(C)=C/CC/C=C(\C)CC/C=C(\C)CCC=C(C)C
inactive: [1] | [2] | [3] | [4] | [5] | [6] | [7] | [8] | [9] | [10]

CC(C)(C)c1ccc2c(S(=O)(=O)O)c(C(C)(C)C)ccc2c1
inactive: [1] | [2] | [3] | [4] | [5] | [6] | [7] | [8] | [9] | [10]

C=CC[C@@H]1/C=C(\C)C[C@H](C)C[C@H](OC)[C@H]2O[C@@](O)(C(=O)C(=O)N3CCCC[C@H]3C(=O)O[C@H](/C(C)=C/[C@@H]3CC[C@@H](O)[C@H](OC)C3)[C@H](C)[C@@H](O)CC1=O)[C@H](C)C[C@@H]2OC
active: [1] 5.36 µM | [2] 4.78 µM | [3] 4.78 µM | [4] 3.79 µM | [5] 3.16 µM | [6] 0.708 µM | [7] 1.12 µM | [8] 1.41 µM | [9] 0.891 µM | [10] 1 µM

CCC(O)c1ccccc1 (centres undefined)
inactive: [1] | [2] | [3] | [4] | [5] | [6] | [7] | [8] | [9] | [10]

O=C1N=C2SCCN2C(=O)C1Cc1ccc(Cl)cc1 (centres undefined)
inactive: [1] | [2] | [3] | [4] | [5] | [6] | [7] | [8] | [9] | [10]

S=C1SCN(Cc2ccccc2)CN1Cc1ccccc1
inactive: [1] | [2] | [3] | [4] | [5] | [6] | [7] | [8] | [9] | [10]

CCN(CC)CCCC(C)Nc1cc(/C=C/c2ccccc2Cl)nc2cc(Cl)ccc12 (centres undefined)
active: [1] 4.78 µM | [2] 10.7 µM | [3] 15.1 µM | [4] 13.5 µM | [5] 3.16 µM | [6] 1.78 µM | [7] 4.47 µM | [8] 3.55 µM | [9] 1.26 µM

c1ccc(-n2cnnn2)cc1
inactive: [1] | [2] | [3] | [4] | [5] | [6] | [7] | [8] | [9] | [10]

C[C@]12CC[C@@H]3c4ccc(OC(=O)c5ccccc5)cc4CC[C@H]3[C@@H]1CC[C@@H]2O
inactive: [1] | [2] | [3] | [4] | [5] | [7] | [8] | [9] | [10]
active: [6] 4.47 µM

CC1(C)S[C@@H]2[C@H](NC(=O)C3(N)CCCCC3)C(=O)N2[C@H]1C(=O)O
inactive: [1] | [2] | [3] | [4] | [5] | [6] | [7] | [8] | [9] | [10]

Cc1cc(C)c(NC(=O)C[C@H](CC(=O)O)c2cccc3ccccc23)c(C(=O)N2CCC3(CCCC3)CC2)c1
inactive: [1] | [2] | [3] | [4] | [5] | [6] | [7] | [8] | [9] | [10]

CCN(CC)CCC(=O)N1c2ccccc2Sc2ccc(Cl)cc21
inactive: [1]

OCl
inactive: [1] | [2] | [3] | [4] | [5] | [6] | [7] | [8] | [9] | [10]

Nc1nccs1
inactive: [1] | [2] | [3] | [4] | [5] | [6] | [7] | [8] | [9] | [10]

COc1ccc2c(c1)OC(C)(C)C(c1ccccc1)C2c1ccc(OCCN2CCCC2)cc1 (centres undefined)
active: [1] 5.36 µM | [2] 12 µM | [3] 10.7 µM | [4] 9.53 µM | [5] 3.16 µM | [6] 3.98 µM | [7] 11.2 µM | [8] 2.51 µM | [9] 4.47 µM | [10] 3.98 µM

CCCCCCCCCCCCOCCCN
inactive: [1] | [2] | [3] | [4] | [5] | [6] | [7] | [8] | [9] | [10]

Cc1cccc(C)c1NC(=O)NC1=CCCN1C
inactive: [1] | [2] | [3] | [4] | [5] | [6] | [7] | [8] | [9] | [10]

Cc1cc(-c2ccc(N=Nc3ccc4c(S(=O)(=O)O)cc(S(=O)(=O)O)c(N)c4c3O)c(C)c2)ccc1N=Nc1ccc2c(S(=O)(=O)O)cc(S(=O)(=O)O)c(N)c2c1O
inactive: [1] | [2] | [3] | [4] | [5] | [6] | [7] | [8] | [9] | [10]

S=C=Nc1ccc(N=C=S)cc1
inactive: [1] | [2] | [3] | [4] | [5] | [6] | [7] | [8] | [9] | [10]

CC(C)c1ncc([N+](=O)[O-])n1C
inactive: [1] | [2] | [3] | [4] | [5] | [6] | [7] | [8] | [9] | [10]

Nc1ncnc2c1ncn2CCOCP(=O)(O)O
inactive: [1] | [2] | [3] | [4] | [5] | [6] | [7] | [8] | [9] | [10]

CNC(=O)C[C@@H](N)C(=O)N[C@@H](C(=O)N[C@@H]1C(=O)N2[C@@H]1SC(C)(C)[C@@H]2C(=O)O)c1ccc(O)cc1
inactive: [1] | [2] | [3] | [4] | [5] | [6] | [7] | [8] | [9] | [10]

OC/C=C/c1ccccc1
inactive: [1] | [2] | [3] | [4] | [5] | [6] | [7] | [8] | [9] | [10]

CCOC(=O)Cc1ccc(-c2ccccc2)cc1
inactive: [1] | [2] | [3] | [4] | [5] | [6] | [7] | [8] | [9]

CC(C)(COP(=O)(O)OP(=O)(O)OC[C@H]1O[C@@H](n2cnc3c(N)ncnc32)[C@H](O)[C@@H]1OP(=O)(O)O)C(O)C(=O)NCCC(=O)NCCS (some centres undefined)
inactive: [1] | [2] | [3] | [4] | [5] | [6] | [7] | [8] | [9] | [10]

CC(CCc1ccc(O)cc1)NCC(O)c1ccc(O)cc1 (centres undefined)
inactive: [1] | [2] | [3] | [4] | [5] | [6] | [7] | [8] | [9] | [10]

CCc1ccc(S(=O)(=O)O)cc1
inactive: [1] | [2] | [3] | [4] | [5] | [6] | [7] | [8] | [9] | [10]

CC(=O)N[C@@H]1C(O[C@H]2O[C@H](C(=O)O)C(O)[C@H](O)[C@H]2O)[C@H](O)[C@@H](CO)O[C@H]1O[C@@H]1C(C(=O)O)O[C@@H](O[C@H]2[C@H](O)[C@@H](CO)OC(O)[C@@H]2NC(C)=O)[C@H](O)[C@H]1O (some centres undefined)
inactive: [1] | [2] | [3] | [4] | [5] | [6] | [7] | [8] | [9] | [10]

CC(CNC(=O)c1cccnc1)NC(=O)c1cccnc1 (centres undefined)
inactive: [1] | [2] | [3] | [4] | [5] | [6] | [7] | [8] | [9] | [10]

O=S(=O)(O)CC(S)CS (centres undefined)
inactive: [1] | [2] | [3] | [4] | [5] | [6] | [7] | [8] | [9] | [10]

CN=C1C=CC(=C(c2ccc(N(C)C)cc2)c2ccc(N(C)C)cc2)C=C1
active: [1] 1.2 µM | [2] 1.2 µM | [3] 0.757 µM | [4] 0.953 µM | [5] 0.316 µM | [6] 0.398 µM | [7] 0.562 µM | [8] 0.708 µM | [9] 0.562 µM | [10] 0.398 µM

CC(C)O
inactive: [1] | [2] | [3] | [4] | [5] | [6] | [7] | [8] | [9] | [10]

FC(F)(F)C(F)(F)C(F)(F)C(F)(F)C(F)(F)F
inactive: [1] | [2] | [3] | [4] | [5] | [6] | [7] | [8] | [9] | [10]

Cc1ccc(S(=O)(=O)NCl)cc1
inactive: [1] | [2] | [3] | [4] | [5] | [6] | [7] | [8] | [9] | [10]
